Calls of active or inactive are those of the source. The calls were made as follows: active = hit-call score of the fitted dose curve at least 0.9, where 1 is the maximum; inactive = score below 0.9.
Columns and labels:
Conditions in all cases: mRNA level, 48 h; actives raise or lower the signal
[1] = read-out: Ezrin (EZR), EZR (gene 7430); assay: LTEA_HepaRG_EZR: Life Technologies and Expression Analysis (LTEA) Assay for Ezrin (EZR) using HepaRG (AID 2283491)
Summary of the method: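 Differentiated human HepaRG cells, 48 h after plating, were exposed in serum-free induction medium for 48 hours to eight half-log concentrations up to 100 uM in 0.5% DMSO. EZR mRNA was measured by TaqMan qRT-PCR, normalized to ACTB, GAPDH and POLR2A, and fitted bidirectionally against DMSO.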

[2] = read-out: Cytochrome P450 3A7 (Homo sapiens) (UniProt P24462); assay: LTEA_HepaRG_CYP3A7: Life Technologies and Expression Analysis (LTEA) Assay for CYP3A7 using HepaRG (AID 2283492)
Summary of the method: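 Cells were thawed, plated, cultured 48 h, then treated for a further 48 h with chemicals (eight-point half-log series from 100 uM, 0.5% DMSO). RNA was isolated and CYP3A7 expression quantified by qRT-PCR normalised to ACTB, GAPDH and POLR2A.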

CYP3A5 (gene 1577) = assay: LTEA_HepaRG_CYP3A5: Life Technologies and Expression Analysis (LTEA) Assay for CYP3A5 using HepaRG (AID 2283493)
Summary of the method: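 Readout was CYP3A5 mRNA by qRT-PCR. HepaRG cultures were exposed for 48 h in serum-free induction medium to chemicals at up to 100 uM, and responses were fitted in both directions relative to DMSO vehicle.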

[3] = read-out: Fatty Acid-Binding Protein 1 (FABP1), FABP1 (gene 2168); assay: LTEA_HepaRG_FABP1: Life Technologies and Expression Analysis (LTEA) Assay for Fatty Acid-Binding Protein 1 (FABP1) using HepaRG (AID 2283494)
Summary of the method: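 Values reflect bidirectional concentration-response fitting of FABP1 mRNA change against 0.5% DMSO controls. Human HepaRG cultures received eight half-log doses (top 100 uM) for 48 h; expression quantified by TaqMan qRT-PCR with housekeeping-gene normalization.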

[4] = read-out: Cytochrome P450 4A22 (Homo sapiens) (UniProt Q5TCH4); assay: LTEA_HepaRG_CYP4A22: Life Technologies and Expression Analysis (LTEA) Assay for Cytochrome P450 4A22 (CYP4A22) using HepaRG (AID 2283495)
Summary of the method: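 Cryopreserved HepaRG cells, plated and cultured 48 h, then switched to serum-free induction medium and treated 48 h (duplicates, up to 100 uM, half-log steps, 0.5% DMSO). Expression change of CYP4A22 was fitted bidirectionally against vehicle.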

[5] = read-out: Cytochrome P450 7A1 (Homo sapiens) (UniProt P22680); assay: LTEA_HepaRG_CYP7A1: Life Technologies and Expression Analysis (LTEA) Assay for Cytochrome P450 7A1 (CYP7A1) using HepaRG (AID 2283496)
Summary of the method: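 Using 0.5% DMSO as vehicle and baseline, chemicals were tested in duplicate over an 8-point range from 100 uM on HepaRG cells for 48 h; qRT-PCR signals were normalised to ACTB, GAPDH and POLR2A.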

[6] = read-out: Glutathione S-Transferase (GSTA2), GSTA2 (gene 2939); assay: LTEA_HepaRG_GSTA2: Life Technologies and Expression Analysis (LTEA) Assay for Glutathione S-Transferase (GSTA2) using HepaRG (AID 2283497)
Summary of the method: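 Oxidative-stress marker GSTA2 is quantified by TaqMan qRT-PCR in HepaRG cultures treated 48 h across an eight-point range to 100 uM. Expression is normalized to endogenous controls and compared with 0.5% DMSO vehicle.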

[7] = read-out: Glutamate-cysteine ligase catalytic (GCLC), GCLC (gene 2729); assay: LTEA_HepaRG_GCLC: Life Technologies and Expression Analysis (LTEA) Assay for Glutamate-cysteine ligase catalytic (GCLC) using HepaRG (AID 2283498)
Summary of the method: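 Oxidative-stress marker GCLC is measured as mRNA change in human HepaRG liver cells after 48 h chemical treatment in 0.5% DMSO, eight concentrations from 100 uM. Activity is fitted bidirectionally against vehicle.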

[8] = read-out: growth arrest and DNA damage 45 (GADD45G), GADD45G (gene 10912); assay: LTEA_HepaRG_GADD45G: Life Technologies and Expression Analysis (LTEA) Assay for growth arrest and DNA damage 45 (GADD45G) using HepaRG (AID 2283499)
Summary of the method: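 Human hepatic HepaRG line treated 48 h with chemicals (eight concentrations, half-log steps from 100 uM); transcript induction or repression of GADD45G scored by qRT-PCR versus DMSO vehicle.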

[9] = read-out: Glutathione S-transferase M3 (GSTM3), GSTM3 (gene 2947); assay: LTEA_HepaRG_GSTM3: Life Technologies and Expression Analysis (LTEA) Assay for Glutathione S-transferase M3 (GSTM3) using HepaRG (AID 2283501)
Summary of the method: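 Changes in GSTM3 expression, an oxidative-stress marker, were scored by bidirectional curve fitting against 0.5% DMSO vehicle. Human HepaRG cultures received chemicals for 48 h in duplicate, highest concentration 100 uM with half-log dilutions.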

[10] = read-out: Heat shock 70 kDa protein 1 (HSPA1A), gene 3303; assay: LTEA_HepaRG_HSPA1A: Life Technologies and Expression Analysis (LTEA) Assay for Heat shock 70 kDa protein 1 (HSPA1A) using HepaRG (AID 2283502)
Summary of the method: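 An oxidative-stress marker readout: HepaRG cells treated 48 h in duplicate with an eight-point series (highest 100 uM) had HSPA1A mRNA quantified by TaqMan qRT-PCR. Activity was fitted in both directions using 0.5% DMSO as baseline.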

[11] = read-out: Hypoxia-inducible factor 1-alpha (Homo sapiens) (UniProt Q16665); assay: LTEA_HepaRG_HIF1A: Life Technologies and Expression Analysis (LTEA) Assay for Hypoxia-inducible factor 1 (HIF1A) Trancription factor using HepaRG (AID 2283503);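 also: HIF1A transcript by TaqMan qRT-PCR normalized to ACTB GAPDH and POLR2A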
Summary of the method: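 Gain- or loss-of-signal HIF1A mRNA changes are fitted against a DMSO baseline. HepaRG cultures receive eight concentrations, highest 100 uM, for 48 h in serum-free induction medium with 0.5% DMSO.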

[12] = read-out: 3-Hydroxy-3-Methylglutaryl-CoA Synthase 2 (HMGCS2), HMGCS2 (gene 3158); assay: LTEA_HepaRG_HMGCS2: Life Technologies and Expression Analysis (LTEA) Assay for 3-Hydroxy-3-Methylglutaryl-CoA Synthase 2 (HMGCS2) using HepaRG (AID 2283504)
Summary of the method: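 Expression of HMGCS2 in human HepaRG liver cells is measured by qRT-PCR 48 h after dosing (highest 100 uM, half-log series, 0.5% DMSO). Values come from bidirectional concentration-response fitting with DMSO as baseline.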

HGF (gene 3082) = assay: LTEA_HepaRG_HGF: Life Technologies and Expression Analysis (LTEA) Assay for Hepatocyte Growth Facto (HGF) using HepaRG (AID 2283505)
Summary of the method: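 Gain or loss of HGF mRNA in human HepaRG liver cells after 48 h chemical exposure; eight concentrations up to 100 uM with 0.5% DMSO vehicle, quantified by TaqMan qRT-PCR.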

[13] = read-out: Insulin Like Growth Factor 1 (IGF1), IGF1 (gene 3479); assay: LTEA_HepaRG_IGF1: Life Technologies and Expression Analysis (LTEA) Assay for Insulin Like Growth Factor 1 (IGF1) using HepaRG (AID 2283506)
Summary of the method: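 Endpoint: IGF1 mRNA change by qRT-PCR, housekeeping-normalized, fitted bidirectionally relative to 0.5% DMSO vehicle. Human HepaRG cells were treated 48 h in serum-free induction medium, eight half-log concentrations topping at 100 uM.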

[14] = read-out: Intercellular Adhesion Molecule 1 (ICAM1), ICAM1 (gene 3383); assay: LTEA_HepaRG_ICAM1: Life Technologies and Expression Analysis (LTEA) Assay for Intercellular Adhesion Molecule 1 (ICAM1) using HepaRG (AID 2283507)
Summary of the method: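 Gain or loss of transcript in HepaRG hepatic cells is quantified by qRT-PCR after 48 h chemical exposure (up to 100 uM, half-log steps), with DMSO as baseline.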

[15] = read-out: Insulin-like growth factor-binding protein 1 (IGFBP1), IGFBP1 (gene 3484); assay: LTEA_HepaRG_IGFBP1: Life Technologies and Expression Analysis (LTEA) Assay for Insulin-like growth factor-binding protein 1 (IGFBP1) using HepaRG (AID 2283508)
Summary of the method: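 mRNA induction or loss was quantified by qRT-PCR after 48 h chemical exposure of human HepaRG cells, with 0.5% DMSO as vehicle and baseline. Concentration-response over eight points up to 100 uM.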

[16] = read-out: Interleukin 6 (IL6), IL6 (gene 3569); assay: LTEA_HepaRG_IL6: Life Technologies and Expression Analysis (LTEA) Assay for Interleukin 6 (IL6) using HepaRG (AID 2283509)
Summary of the method: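 Changes in IL6 mRNA, up or down relative to 0.5% DMSO controls, were derived from concentration-response curves in human HepaRG cells treated for 48 h at up to 100 uM, with ACTB, GAPDH and POLR2A as normalizers.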

[17] = read-out: Glutamate-cysteine ligase regulatory (GCLM), GCLM (gene 2730); assay: LTEA_HepaRG_GCLM: Life Technologies and Expression Analysis (LTEA) Assay for Glutamate-cysteine ligase regulatory (GCLM) using HepaRG (AID 2283500)
Summary of the method: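 In this multiplexed HepaRG gene-expression assay, GCLM mRNA change after 48 h treatment (8 concentrations, max 100 uM) was scored against DMSO by bidirectional curve fitting.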

[18] = read-out: Interleukin 6 Receptor (IL6R), IL6R (gene 3570); assay: LTEA_HepaRG_IL6R: Life Technologies and Expression Analysis (LTEA) Assay for Interleukin 6 Receptor (IL6R) using HepaRG (AID 2283510)
Summary of the method: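 In this HepaRG screen, test chemicals act on cells for 48 h at up to 100 uM (eight half-log points, duplicate wells). IL6R expression is quantified by qRT-PCR after normalization to ACTB, GAPDH and POLR2A, with DMSO as baseline.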

Measured: AC50

Cytochrome P450 3A7 (Homo sapiens), sequence (P24462 whole entry, looked up): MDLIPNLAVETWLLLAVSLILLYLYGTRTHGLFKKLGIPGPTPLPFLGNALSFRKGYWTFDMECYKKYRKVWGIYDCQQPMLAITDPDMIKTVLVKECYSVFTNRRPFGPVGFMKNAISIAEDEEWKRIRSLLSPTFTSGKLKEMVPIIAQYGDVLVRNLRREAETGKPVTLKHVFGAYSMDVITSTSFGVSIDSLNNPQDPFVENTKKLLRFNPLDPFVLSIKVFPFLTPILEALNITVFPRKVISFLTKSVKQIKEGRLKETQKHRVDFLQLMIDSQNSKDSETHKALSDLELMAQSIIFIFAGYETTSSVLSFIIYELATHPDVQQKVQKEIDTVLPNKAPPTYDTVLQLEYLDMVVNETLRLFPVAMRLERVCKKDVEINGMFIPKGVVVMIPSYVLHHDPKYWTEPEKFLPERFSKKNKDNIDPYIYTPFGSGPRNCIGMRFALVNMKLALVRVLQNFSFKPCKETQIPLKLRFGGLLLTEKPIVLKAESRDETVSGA
Hypoxia-inducible factor 1-alpha (Homo sapiens), sequence (Q16665 whole entry, looked up): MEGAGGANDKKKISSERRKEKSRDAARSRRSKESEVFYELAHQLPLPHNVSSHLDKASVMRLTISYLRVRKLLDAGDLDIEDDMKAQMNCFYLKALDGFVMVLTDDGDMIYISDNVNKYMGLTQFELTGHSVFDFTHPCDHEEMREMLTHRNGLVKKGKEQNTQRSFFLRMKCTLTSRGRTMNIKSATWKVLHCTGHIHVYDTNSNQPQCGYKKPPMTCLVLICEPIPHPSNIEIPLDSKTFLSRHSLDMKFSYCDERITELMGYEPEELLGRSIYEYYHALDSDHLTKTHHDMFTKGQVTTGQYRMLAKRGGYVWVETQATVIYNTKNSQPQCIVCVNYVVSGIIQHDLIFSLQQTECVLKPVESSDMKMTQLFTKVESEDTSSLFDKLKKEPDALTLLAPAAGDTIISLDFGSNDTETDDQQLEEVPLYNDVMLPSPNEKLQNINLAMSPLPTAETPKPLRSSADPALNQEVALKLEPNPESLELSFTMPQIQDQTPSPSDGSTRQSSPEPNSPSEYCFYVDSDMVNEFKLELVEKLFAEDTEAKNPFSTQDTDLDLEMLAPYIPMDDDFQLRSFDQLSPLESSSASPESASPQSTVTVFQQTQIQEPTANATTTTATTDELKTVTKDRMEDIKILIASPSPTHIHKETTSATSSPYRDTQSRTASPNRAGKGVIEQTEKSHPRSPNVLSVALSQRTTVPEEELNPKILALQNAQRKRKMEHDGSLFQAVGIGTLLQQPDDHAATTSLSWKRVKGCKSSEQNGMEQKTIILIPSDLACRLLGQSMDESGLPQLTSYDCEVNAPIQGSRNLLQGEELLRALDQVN

O=C=NCCCCCCN=C=O
inactive: [1] | [2] | CYP3A5 (gene 1577) | [3] | [4] | [5] | [6] | [7] | [8] | [9] | [10] | [11] | [12] | HGF (gene 3082) | [13] | [14] | [15] | [16]

O=C1c2ccccc2C(=O)N1CCc1noc(-c2ccc(CN3CCCCCC3)s2)n1
inactive: [1] | [2] | CYP3A5 (gene 1577) | [3] | [4] | [5] | [6] | [7] | [8] | [17] | [9] | [10] | [11] | [12] | HGF (gene 3082) | [13] | [14] | [15] | [16] | [18]

CN1C(=O)CC[C@H]1c1cccnc1
inactive: [1] | [2] | CYP3A5 (gene 1577) | [3] | [4] | [5] | [6] | [7] | [8] | [17] | [9] | [10] | [12] | HGF (gene 3082) | [13] | [14] | [15] | [16] | [18]

O=C(O)c1ccccc1C(=O)OCc1ccccc1
inactive: [1] | [2] | CYP3A5 (gene 1577) | [5] | [6] | [7] | [17] | [9] | [10] | [11] | [12] | HGF (gene 3082) | [13] | [14] | [15] | [16]
active: [3] 28.1 µM | [4] 23.4 µM | [8] 5.56 µM

Cc1ccc(C(C)C)cc1
inactive: [1] | [2] | CYP3A5 (gene 1577) | [3] | [4] | [5] | [6] | [7] | [8] | [17] | [9] | [10] | [11] | [12] | HGF (gene 3082) | [13] | [14] | [15] | [16] | [18]

From PubChem BioAssay (EPA / NIEHS)
